According to PubChem BioAssay (EPA / NIEHS):
Inconclusive results are not listed. The source made the active and inactive calls. The calls were made as follows, unless noted: active = hit-call score of the fitted dose curve at least 0.9, where 1 is the maximum; inconclusive = response in the unintended direction; inactive = score below 0.9.

Columns and labels:
[1] = biological target: Cellular tumor antigen p53 (Homo sapiens) (UniProt P04637); assay: TOX21_p53_BLA_p2_ratio: Tox21 HCT-116 p53 Agonism Beta-lactamase Assay, Ratio, Phase 2 (AID 2283592)
Sequence of Cellular tumor antigen p53 (Homo sapiens) (P04637 whole entry, looked up): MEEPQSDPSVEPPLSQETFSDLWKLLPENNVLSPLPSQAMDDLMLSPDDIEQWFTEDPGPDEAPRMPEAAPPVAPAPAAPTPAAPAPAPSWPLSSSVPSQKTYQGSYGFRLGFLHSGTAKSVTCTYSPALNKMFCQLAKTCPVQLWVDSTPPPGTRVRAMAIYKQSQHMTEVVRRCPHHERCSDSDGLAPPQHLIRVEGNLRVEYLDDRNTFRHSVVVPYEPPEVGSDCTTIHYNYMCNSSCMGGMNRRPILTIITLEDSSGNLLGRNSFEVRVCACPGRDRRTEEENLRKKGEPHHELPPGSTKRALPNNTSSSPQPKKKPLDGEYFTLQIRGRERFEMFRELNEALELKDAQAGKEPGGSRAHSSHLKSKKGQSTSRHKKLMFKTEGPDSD
Procedure, shortened: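 HCT-116 cells with p53-responsive beta-lactamase reporter, 4000 cells/well, preincubated 5 h, then compound in DMSO (217-fold dilution) for 16 h at 37C. CCF4-AM substrate 2 h at room temperature; 460/530 nm emission ratio fitted upward versus DMSO.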

[2] = biological target: Cellular tumor antigen p53 (Homo sapiens) (UniProt P04637); assay: TOX21_p53_BLA_p3_ratio: Tox21 HCT-116 p53 Agonism Beta-lactamase Assay, Ratio, Phase 3 (AID 2283596)
Procedure, shortened: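 HCT116 p53-bla cells (4000/well) given compound in DMSO (217-fold dilution) after 5 h, incubated 16 h at 37C. CCF4-AM substrate 2 h at room temperature; 460/530 nm emission ratio, gain fitted against DMSO.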

[3] = biological target: Cellular tumor antigen p53 (Homo sapiens) (UniProt P04637); assay: TOX21_p53_BLA_p5_ratio: Tox21 HCT-116 p53 Agonism Beta-lactamase Assay, Ratio, Phase 5 (AID 2283599)
Procedure, shortened: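 HCT-116 p53-bla cells (4000/well) plated 5 h, dosed with compound (217-fold DMSO dilution) for 16 h at 37 C; CCF4-AM substrate 2 h at room temperature. Activity is the 460/530 nm emission ratio (405 nm excitation), fitted in gain-of-signal direction versus DMSO.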

[4] = biological target: Cellular tumor antigen p53 (Homo sapiens) (UniProt P04637); assay: TOX21_p53_BLA_p4_ratio: Tox21 HCT-116 p53 Agonism Beta-lactamase Assay, Ratio, Phase 4 (AID 2283601)
Procedure, shortened: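 HCT-116 p53 beta-lactamase reporter cells (4000/well) preincubated 5 h, then compound (217-fold dilution of DMSO stock) for 16 h at 37C. CCF4-AM substrate added 2 h at room temperature; 460/530 nm emission ratio fitted upward versus DMSO.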

[5] = TOX21_p53_BLA_p5_viability: Viability Assessment in the Tox21 HCT-116 p53 Agonism Beta-lactamase Assay, Phase 5 (AID 2283600)
Procedure, shortened: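 HCT-116 p53 beta-lactamase reporter cells, 4000/well, were exposed to compound (pin transfer, 217-fold dilution) for 16 hours at 37C. Cellular ATP was read by CellTiter-Glo luminescence after 30 min at room temperature.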

[6] = CCTE_Shafer_MEA_dev_firing_rate_mean: CCTE's Neural Network Formation Assay for Mean Firing Rate, Shafer Lab (AID 2284031; active = hit-call score of the fitted dose curve at least 0.9, where 1 is the maximum; inactive = score below 0.9)
Procedure, shortened: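 Primary rat cortical neurons on 48-well MEA plates, exposed from plating day 0 with dosing renewed on DIV 5 and 9. Mean well firing rate over active electrodes, recorded days 5, 7, 9, 12, summarised as trapezoidal AUC.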

[7] = CCTE_Shafer_MEA_dev_per_burst_spike_percent: CCTE's Neural Network Formation Assay for Percent of Spikes in a Burst, Shafer Lab (AID 2284032; active = hit-call score of the fitted dose curve at least 0.9, where 1 is the maximum; inactive = score below 0.9;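 also: fitted as a decrease in burst spike percentage below DMSO baseline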)
Procedure, shortened: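 Rat primary cortical neurons on 16-electrode MEA wells, dosed from plating day 0 for 12 days with renewal on DIV 5 and 9; spikes-in-bursts percentage averaged over bursting electrodes, collapsed as AUC across days 5, 7, 9, 12; loss direction versus DMSO.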

[8] = CCTE_Shafer_MEA_dev_active_electrodes_number: CCTE's Neural Network Formation Assay for Number of Active Electrodes, Shafer Lab (AID 2284040);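 also: potency for loss of active electrodes versus DMSO so lower counts are hits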
Procedure, shortened: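 Primary rat cortical neurons on 16-electrode MEA wells, exposed from day 0 through day 12 with compound renewed at DIV 5 and 9 feeds. Active electrodes (mean firing ≥5 spikes/min) counted at DIV 5, 7, 9, 12; trapezoidal AUC across days, loss-of-signal versus DMSO.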

[9] = CCTE_Shafer_MEA_dev_burst_rate: CCTE's Neural Network Formation Assay for Burst Rate, Shafer Lab (AID 2284042; active = hit-call score of the fitted dose curve at least 0.9, where 1 is the maximum; inactive = score below 0.9)
Procedure, shortened: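 Cells plated, treated day 0; recorded DIV 5, 7, 9, 12; fed and re-treated DIV 5, 9. Endpoint: bursts per recording time, active-electrode well mean, trapezoidal AUC, fitted in decreasing direction against DMSO baseline.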

[10] = CCTE_Shafer_MEA_dev_bursting_electrodes_number: CCTE's Neural Network Formation Assay for Number of Bursting Electrodes, Shafer Lab (AID 2284043);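 also: potency is for loss of bursting electrodes relative to DMSO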
Procedure, shortened: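 Primary rat cortical neurons plated on 16-electrode MEA wells, exposed from day 0 with compound renewed at DIV 5 and 9. Electrodes bursting ≥1 burst per 2 min counted on days 5, 7, 9 and 12; trapezoidal AUC across days, fitted for loss versus DMSO.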

[11] = CCTE_Shafer_MEA_dev_per_burst_interspike_interval: CCTE's Neural Network Formation Assay for Burst Interspike Interval, Shafer Lab (AID 2284044; active = hit-call score of the fitted dose curve at least 0.9, where 1 is the maximum; inactive = score below 0.9;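 also: mean spike spacing inside bursts as AUC over recordings on days 5 7 9 12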)
Procedure, shortened: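 Primary rat cortical neurons on 48-well MEA plates, exposed from day 0 through day 12, treatment renewed at DIV 5 and 9. Within-burst interspike interval recorded days 5, 7, 9, 12, well-averaged, summarised as AUC; negative fit versus DMSO.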

[12] = CCTE_Shafer_MEA_dev_burst_duration_mean: CCTE's Neural Network Formation Assay for Mean Burst Duration, Shafer Lab (AID 2284045; active = hit-call score of the fitted dose curve at least 0.9, where 1 is the maximum; inactive = score below 0.9)
Procedure, shortened: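 Primary rat cortical neurons on 48-well 16-electrode MEA plates, exposed from day 0 with renewal at DIV 5 and 9; spontaneous activity recorded on days 5, 7, 9, 12. Well-mean burst duration across bursting electrodes, collapsed as trapezoidal AUC; DMSO baseline.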

[13] = CCTE_Shafer_MEA_dev_interburst_interval_mean: CCTE's Neural Network Formation Assay for Mean Interburst Interval, Shafer Lab (AID 2284046; active = hit-call score of the fitted dose curve at least 0.9, where 1 is the maximum; inactive = score below 0.9;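 also: well-mean interburst interval of bursting electrodes as AUC over four recording days; curve fitted for decrease in interburst interval relative to DMSO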)
Procedure, shortened: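 Developing rat cortical networks on 48-well MEAs receive compound from the day of plating. Burst intervals from each active electrode are averaged per well, and AUC over the recording days is fitted in the negative direction against DMSO.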

[14] = CCTE_Shafer_MEA_dev_inter_network_spike_interval_mean: CCTE's Neural Network Formation Assay for Mean Inter-network Spike Interval, Shafer Lab (AID 2284047; active = hit-call score of the fitted dose curve at least 0.9, where 1 is the maximum; inactive = score below 0.9)
Procedure, shortened: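 Rat cortical cultures, 1.5 x 10^5 cells/well on 48-well MEA plates; continuous exposure days 0–12, medium and compound refreshed DIV 5, 9. Mean time between consecutive network-spike peaks; AUC across DIV 5/7/9/12; DMSO baseline, negative fitting direction.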

[15] = CCTE_Shafer_MEA_dev_network_spike_peak: CCTE's Neural Network Formation Assay for Mean Number of Electrodes in Network Spike, Shafer Lab (AID 2284049; active = hit-call score of the fitted dose curve at least 0.9, where 1 is the maximum; inactive = score below 0.9)
Procedure, shortened: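 Network-spike peak electrode count from recordings on days 5, 7, 9 and 12 was combined as trapezoidal area under the curve. Rat cortical cultures were treated continuously from plating, with compound renewed at each feed (DIV 5, 9); fits versus DMSO.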

[16] = CCTE_Shafer_MEA_dev_spike_duration_mean: CCTE's Neural Network Formation Assay for Mean Spike Duration, Shafer Lab (AID 2284051; active = hit-call score of the fitted dose curve at least 0.9, where 1 is the maximum; inactive = score below 0.9;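 also: mean network spike duration pooled as area under curve over DIV 5 to 12 recordings; potency for a decrease in mean network spike duration versus DMSO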)
Procedure, shortened: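 Readout is the average length of network spikes, clustered firing across electrodes, summed over DIV 5, 7, 9 and 12 as area under the curve. Neurons from rat cortex developed networks on MEA plates under continuous 12-day exposure.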

[17] = CCTE_Shafer_MEA_dev_network_spike_duration_std: CCTE's Neural Network Formation Assay for Standard Deviation of Network Spike Duration, Shafer Lab (AID 2284052; active = hit-call score of the fitted dose curve at least 0.9, where 1 is the maximum; inactive = score below 0.9;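 also: area under curve of spike duration SD across recording days 5 to 12; hits are decreases in network spike duration SD versus DMSO vehicle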)
Procedure, shortened: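 Read-out is the trapezoidal area-under-the-curve across recordings made on days 5, 7, 9 and 12, fitted in the negative direction against DMSO baseline. Neurons were primary rat cortical cells treated from day 0, with treatment renewed at each feed.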

[18] = CCTE_Shafer_MEA_dev_per_network_spike_spike_number_mean: CCTE's Neural Network Formation Assay for Mean Number of Spikes in a Network Spike, Shafer Lab (AID 2284053; active = hit-call score of the fitted dose curve at least 0.9, where 1 is the maximum; inactive = score below 0.9)
Procedure, shortened: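 Continuous twelve-day exposure of developing rat cortical networks grown over 16 microelectrodes per well; spontaneous firing is captured at four time points, and the per-network-spike spike number is integrated over development by trapezoidal AUC.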

[19] = CCTE_Shafer_MEA_dev_per_network_spike_spike_percent: CCTE's Neural Network Formation Assay for Percent of Spikes in a Network Spike, Shafer Lab (AID 2284054; active = hit-call score of the fitted dose curve at least 0.9, where 1 is the maximum; inactive = score below 0.9)
Procedure, shortened: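 Rat primary cortical neurons were grown on 48-well MEA plates (16 electrodes/well), exposed from plating day 0 through day 12, with treatment renewed on DIV 5 and 9. Percent of spikes within 0.05 s network-spike peaks was measured, summarised as AUC across days 5, 7, 9, 12.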

[20] = CCTE_Shafer_MEA_dev_LDH: CCTE's Lactate Dehydrogenase Assay for Cytotoxicity in the Neural Network Formation Assay, Shafer Lab (AID 2284068);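 also: exposure for twelve days from plating with re-dosing on DIV 5 and 9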
Procedure, shortened: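 Cytotoxicity companion to network-formation recordings: rat cortical neurons received compound over 12 days of development, re-dosed at DIV 5 and 9 feeds. Viability was inferred from LDH enzyme activity relative to DMSO.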

[21] = CCTE_Shafer_MEA_dev_AB: CCTE's Alamar Blue Assay for Cytotoxicity in the Neural Network Formation Assay, Shafer Lab (AID 2284083);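 also: resazurin reduction fluorescence as viability of cultured neurons; twelve days of exposure from plating with re-dosing on DIV 5 and 9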
Procedure, shortened: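 Fluorescent resazurin reduction serves as the viability read-out, with DMSO as negative control and baseline. Cells were primary rat cortical neurons grown on MEA plates and dosed from day 0 to day 12, treatment renewed on DIV 5 and 9.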

[22] = CCTE_Shafer_MEA_dev_mutual_information_norm: CCTE's Neural Network Formation Assay for Mutual Information Normalization, Shafer Lab (AID 2284091; active = hit-call score of the fitted dose curve at least 0.9, where 1 is the maximum; inactive = score below 0.9)
Procedure, shortened: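 Primary rat cortical neurons on PEI-coated 48-well MEA plates, 1.5 x 10^5 cells/well, exposed from day 0 through day 12 with re-dosing at DIV 5 and 9. Mutual information between electrodes recorded days 5, 7, 9, 12; trapezoidal AUC, loss-of-signal fit versus DMSO.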

[23] = CCTE_Shafer_MEA_dev_correlation_coefficient_mean: CCTE's Neural Network Formation Assay for Mean Correlation Coefficient, Shafer Lab (AID 2284093; active = hit-call score of the fitted dose curve at least 0.9, where 1 is the maximum; inactive = score below 0.9)
Procedure, shortened: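 Read-out: well-mean correlation coefficient of spike trains between electrode pairs, collapsed over four recording days as trapezoidal area-under-the-curve. Developing rat cortical neuron networks grown on MEAs received test chemical continuously from plating.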

[24] = CCTE_Mundy_HCI_Cortical_Synap_Neur_Matur_NeuriteSpotCountPerNeuriteLength: CCTE's Synaptogenesis and Neurite Maturation Assay in rat cortical cells for Neurite Spot Count per Neurite Length, Mundy Lab (AID 2284210; active = hit-call score of the fitted dose curve at least 0.9, where 1 is the maximum; inactive = score below 0.9)
Procedure, shortened: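 Rat primary cortical cultures, AraC added at DIV 5 to suppress glia; chemical exposure from DIV 7 to DIV 12. Fixed cells stained for MAP2 and synaptophysin plus Hoechst; synaptophysin puncta per neurite length quantified by high-content imaging, relative to DMSO.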

[25] = CCTE_Mundy_HCI_Cortical_NOG_NeuriteLength: CCTE's Neurite Outgrowth Assay in rat cortical cells for Neurite Length, Mundy Lab (AID 2284213; active = hit-call score of the fitted dose curve at least 0.9, where 1 is the maximum; inactive = score below 0.9)
Procedure, shortened: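 Neurite length was read by high-content imaging of βIII-tubulin-labelled neurites in rat primary cortical cultures. Activity was fitted relative to DMSO.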

[26] = CCTE_Mundy_HCI_Cortical_Synap_Neur_Matur_NeuriteLength: CCTE's Synaptogenesis and Neurite Maturation Assay in rat cortical cells for Neurite Length, Mundy Lab (AID 2284214; active = hit-call score of the fitted dose curve at least 0.9, where 1 is the maximum; inactive = score below 0.9)
Procedure, shortened: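 Rat primary cortical cultures, AraC added DIV 5, dosed DIV 7 through DIV 12 […]. Fixed, MAP2/synaptophysin immunostained with Hoechst; neurite length by high-content imaging, fitted in positive direction versus DMSO.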

[27] = CCTE_Mundy_HCI_Cortical_Synap_Neur_Matur_NeuriteSpotCountPerNeuron: CCTE's Synaptogenesis and Neurite Maturation Assay in rat cortical cells for Neurite Spot Count per Neuron Count, Mundy Lab (AID 2284215; active = hit-call score of the fitted dose curve at least 0.9, where 1 is the maximum; inactive = score below 0.9)
Procedure, shortened: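 Rat primary cortical cultures given AraC at DIV 5, dosed from DIV 7 to DIV 12 with media change. Fixed, stained for MAP2, synaptophysin and Hoechst; neurite-associated synaptophysin puncta per neuron quantified by high-content imaging versus DMSO.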

[28] = CCTE_Mundy_HCI_Cortical_Synap_Neur_Matur_SynapseCount: CCTE's Synaptogenesis and Neurite Maturation Assay in rat cortical cells for Synapse Count, Mundy Lab (AID 2284218; active = hit-call score of the fitted dose curve at least 0.9, where 1 is the maximum; inactive = score below 0.9)
Procedure, shortened: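 Rat primary cortical cultures, AraC at DIV 5, chemical dosing DIV 7 to DIV 12 (288.33 h). Fixed cells stained for MAP2, synaptophysin and Hoechst; synapses per neuron counted by high-content imaging, loss of signal versus DMSO.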

[29] = CCTE_Mundy_HCI_hN2_NOG_NeuriteCount: CCTE's Neurite Outgrowth Assay in human hN2 cells for Neurite Count, Mundy Lab (AID 2284219)
Procedure, shortened: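 In this morphology assay, hNP1-derived neurons received test chemical 2 h post-plating and were fixed two days later in warm paraformaldehyde/sucrose containing Hoechst 33342. Neurites, labelled by rabbit anti-βIII-tubulin (1:800) and Alexa Fluor-488 (1:500), were counted automatically.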

[30] = CCTE_Mundy_HCI_hN2_NOG_NeuriteLength: CCTE's Neurite Outgrowth Assay in human hN2 cells for Neurite Length, Mundy Lab (AID 2284220)
Procedure, shortened: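 Read-out is neurite length from high-content imaging of βIII-tubulin/Alexa Fluor-488-labelled neurons, referenced to DMSO controls.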

Measured: AC50

CCCC[N+]1(C)CCCC1 (tested in a mixture with another compound)
inactive: [1] | [2] | [3]
active: [4] 86.9 µM

CC(C)=CCN1CC[C@@]2(C)c3cc(O)ccc3C[C@@H]1[C@@H]2C
inactive: [2] | [5] | [4]
active: [1] 86.2 µM

CCCC[N+]1(C)CCCC1
inactive: [1] | [2] | [3] | [4]

CC(=O)OC1CN2CCC1CC2 (stereo not given)
inactive: [1] | [2] | [3] | [4]

CC(NC(C)(C)C)C(=O)c1cccc(Cl)c1 (stereo not given)
inactive: [1] | [2] | [3] | [4]

CN1C(=O)CN=C(c2ccccc2)c2cc(Cl)ccc21
inactive: [1] | [2] | [3] | [5] | [4] | [6] | [9] | [11] | [12] | [13] | [14] | [15] | [17] | [18] | [20] | [21] | [22] | [23] | [24] | [25] | [26] | [27] | [28] | [29] | [30]
active: [7] 3.62 µM | [8] 15 µM | [10] 4.58 µM | [16] 3.06 µM | [19] 15 µM
